Data on seven compounds can be found in PubChem BioAssay.

Assay [1] in a line: inhibitors of TNFa-induced NFkB p65 translocation, primary screen, imaging, HUVEC, MLSMR starter and 10KST1 sets (AID 438;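 active = inhibition above 20% together with a positive visual image hit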;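 note: compound added about 3h40 before a 20 min TNFalpha stimulation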;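 for inhibition: signal is the nuclear over cytoplasmic p65 intensity ratio per well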). The conditions noted are these: HUVEC TNFa-induced p65 nuclear translocation; cell count: measured here: nuclei count (cytotoxicity indicator), at 2.08 µM; inhibition: at 2 µM, stronger effect = higher value, 0% TNFa-plus-vehicle, 100% no-TNFa wells.
Assay [2] in a line: endothelial E-selectin expression blockers – imaging, HUVEC, immunofluorescence, MLSMR starter and 10KST1 sets, primary screen (AID 487;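 active = visually confirmed hit in the image check and inhibition above 20%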;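 for inhibition: signal is fraction of cell area covered by stained E-selectin grains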;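 for nuclei count: 100% = median nuclei count of all wells on the same plate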). To be noted: HUVEC TNFalpha-induced E-selectin immunofluorescence imaging, at 2 µM; inhibition: stronger effect = higher value; nuclei count: measured here: cell number, toxicity.
The nature of assay [3]: Primary imaging screen for DUSP6 inhibitors that restore phospho-Erk in transfected HeLa cells, chemical complementation (AID 609;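 active = compounds giving at least 50% inhibition in the cell-based MKP-3 phosphatase rescue imaging test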;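 for inhibition: phospho-Erk level distribution per well compared with pooled transfected vehicle control wells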). The conditions noted are these: HeLa MKP-3 transfected, phospho-Erk imaging KS statistic, at 10 µM, cells stimulated with TPA for 15 min.
Assay [4] concerns the target Dual specificity protein phosphatase 6 (Homo sapiens) (UniProt Q16828). Described as above. To be noted: HeLa MKP-3 transfected, phospho-Erk imaging KS statistic; at 10 µM; stronger effect = higher value; cells stimulated with TPA for 15 min.
Assay [5] has as its target Voltage-gated potassium channel subunit beta-2 (Rattus norvegicus) (UniProt P62483). The experiment in a line: inhibitors of rat Kvbeta2 reductase activity – biochemical, NADPH fluorescence, primary screen (AID 622;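 active = fluorescence slope higher than the sample average by over 3 SD, cut at about -0.22 in these data, passing the limit was not always enough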;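 note: slope of raw intensity against log time taken from 70 to 1610 s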). The conditions noted are these: recombinant KvBeta, 4-cyanobenzaldehyde reduction, at 10 µM, stronger effect = higher value.
Assay [6] shares this target. The experiment in a line: enhancers of rat Kvbeta2 NADPH turnover – biochemical, NADPH fluorescence, primary screen (AID 623;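 active = NADPH fluorescence slope more negative than the mean of all samples by about 3 SD, 99.7% confidence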;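 note: fluorescence intensity change per second fitted from 20 to 320 s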). To be noted: Recombinant KvBeta, NADPH fluorescence decrease slope, 10 min; at 10 µM; stronger effect = lower value.
For assay [7], the target named is Muscarinic acetylcholine receptor M4 (Homo sapiens) (UniProt P08173). The experiment in a line: M4-linked GIRK flux change, two-sided – cell-based, HEK293 M4/GIRK, thallium flux, BTC-AM, M4 allosteric agonist project, primary screen (AID 625;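 active = fluorescence slope after compound addition differing from the mean of all tested samples at 99.7% confidence, mostly higher but some lower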;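 note: thallium influx through GIRK channels coupled to M4 in HEK293 cells with BTC-AM dye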). To be noted: at 10 µM, actives lie on both sides.
Muscarinic acetylcholine receptor M4 (Homo sapiens), sequence (P08173 whole entry, looked up): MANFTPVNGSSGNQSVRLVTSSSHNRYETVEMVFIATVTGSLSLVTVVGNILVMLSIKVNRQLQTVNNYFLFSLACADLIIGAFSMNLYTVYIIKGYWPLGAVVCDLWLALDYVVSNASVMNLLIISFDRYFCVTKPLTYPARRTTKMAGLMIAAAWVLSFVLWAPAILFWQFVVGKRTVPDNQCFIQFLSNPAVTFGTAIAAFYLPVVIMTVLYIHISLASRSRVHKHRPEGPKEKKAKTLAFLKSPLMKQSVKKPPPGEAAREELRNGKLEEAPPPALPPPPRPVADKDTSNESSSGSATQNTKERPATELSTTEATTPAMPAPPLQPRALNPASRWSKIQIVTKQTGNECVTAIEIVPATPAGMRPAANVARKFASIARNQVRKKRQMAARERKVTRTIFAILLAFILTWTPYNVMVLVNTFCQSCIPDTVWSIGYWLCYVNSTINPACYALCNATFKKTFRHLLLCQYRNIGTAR
The nature of assay [8]: inhibitors of larval lipid processing in zebrafish, primary screen, whole organism, PED6 fluorescence, gall bladder and intestine (AID 686;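 active = a full or partial loss of lipid-probe fluorescence in the fish gall bladder, intestine or both, judged by eye; inactive = no fluorescence loss, or compound toxic to the fish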;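 note: larvae 5 to 7 days old with five fish per well; signal comes from phospholipase A2 cleavage of quenched PED6 carried via bile; overnight exposure to compound and PED6 before scoring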). The conditions noted are these: Zebrafish larvae PED6 lipid processing, fluorescence scoring; screened at 20 µM (by protocol).
Assay [9] is described as follows: loss of swimming-algae plug formation – whole organism, Chlamydomonas reinhardtii, WT vs cilia-less mutant, absorbance, 96-well, primary screen (AID 463189).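 Note: 0% = wild type cc124 cells in DMSO and 100% = ciliumless bld1 mutant cells.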 To be noted: Chlamydomonas reinhardtii gravitaxis, OD600 absorbance, 2 days; at 10 µM; stronger effect = higher value.
The nature of assay [10]: reduction of polyQ htt aggregates in cells – imaging, exon1htt(103Q)mCFP cells, high-content imaging, primary screen (AID 483;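 active = visual image review flags a hit and inhibition of aggregation exceeds 20%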;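 note: compound exposure lasted 3 days before fixation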;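 for nuclei count: percent of the per-plate median nuclei count of sample wells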). To be noted: exon1htt(103Q)mCFP cell line, aggregate imaging, at 2 µM; inhibition of aggregation: stronger effect = higher value; nuclei count: measured here: cell count, toxicity.
The target in assay [11] is Alpha-2C adrenergic receptor (Homo sapiens) (UniProt P18825). The experiment in a line: compounds altering alpha2C-coupled GIRK flux – cell-based, HEK293 alpha2C/GIRK1/2, thallium flux, primary screen (AID 624;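 active = fluorescence slope after compound addition differing from the mean of all screened samples at 99.7% confidence, in either direction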;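 note: slope of fluorescence ratio to pre-addition baseline per second over 15 to 24 s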). The conditions noted are these: thallium flux BTC fluorescence, at 10 µM, actives lie on both sides.
Alpha-2C adrenergic receptor (Homo sapiens), sequence (P18825 whole entry, looked up): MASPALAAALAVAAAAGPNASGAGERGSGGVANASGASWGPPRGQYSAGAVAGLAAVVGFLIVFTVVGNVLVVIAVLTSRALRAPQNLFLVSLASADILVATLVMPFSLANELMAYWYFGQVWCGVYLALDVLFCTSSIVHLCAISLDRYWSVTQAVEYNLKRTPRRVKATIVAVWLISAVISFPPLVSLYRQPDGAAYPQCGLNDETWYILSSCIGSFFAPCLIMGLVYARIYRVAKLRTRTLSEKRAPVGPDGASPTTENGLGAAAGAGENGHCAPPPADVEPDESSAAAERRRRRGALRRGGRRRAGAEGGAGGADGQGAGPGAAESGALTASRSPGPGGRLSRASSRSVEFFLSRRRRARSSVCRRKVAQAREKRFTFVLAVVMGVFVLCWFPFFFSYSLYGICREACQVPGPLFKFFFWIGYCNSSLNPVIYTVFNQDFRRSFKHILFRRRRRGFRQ
A short description of assay [12]: blockers of RIG-like receptor reporter activation – cell-based, Sendai virus stimulus, luciferase, 10K MLSCN set, TLR/RLR signaling modifier project, primary screen (AID 602276;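 active = inhibition at or above 50% at 10 µM; inactive = inhibition below 50%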;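 note: firefly luciferase from ISG56 promoter only with Renilla not read in this screen; 0% = Sendai virus plus DMSO and 100% = medium plus DMSO without virus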). The conditions noted are these: HEK293 RL24 IRF3 luciferase reporter, at 10 µM, stronger effect = higher value.
Assay [13] can be described thus: TLR3 IRF3 reporter activation blockers – cell-based, poly I:C stimulus, luciferase, 10K MLSCN set, primary screen (AID 602277;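 active = inhibition of the reporter signal at or above 50%; inactive = inhibition below 50%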). To be noted: HEK293-TLR3 RL24 IRF3 luciferase reporter, at 10 µM, stronger effect = higher value.
Where [14] appears, read: measured here: cell density z-score.
Where [15] appears, read: measured here: nuclear c-Myc green intensity z-score.
[16] abbreviates: measured here: nuclear pErk red intensity z-score, stronger effect = higher value.

The structures appear in SMILES notation. Where “and” joins values, the source holds several entries; their conditions need not be identical. Equal entries are not always repeated. Calls of active or inactive are those of the source.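 Rule for the calls, unless noted: active = inhibition at or above 50% relative to wild type and mutant plate controls; inactive = inhibition below 50%.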

Voltage-gated potassium channel subunit beta-2 (Rattus norvegicus), sequence (P62483 whole entry, looked up): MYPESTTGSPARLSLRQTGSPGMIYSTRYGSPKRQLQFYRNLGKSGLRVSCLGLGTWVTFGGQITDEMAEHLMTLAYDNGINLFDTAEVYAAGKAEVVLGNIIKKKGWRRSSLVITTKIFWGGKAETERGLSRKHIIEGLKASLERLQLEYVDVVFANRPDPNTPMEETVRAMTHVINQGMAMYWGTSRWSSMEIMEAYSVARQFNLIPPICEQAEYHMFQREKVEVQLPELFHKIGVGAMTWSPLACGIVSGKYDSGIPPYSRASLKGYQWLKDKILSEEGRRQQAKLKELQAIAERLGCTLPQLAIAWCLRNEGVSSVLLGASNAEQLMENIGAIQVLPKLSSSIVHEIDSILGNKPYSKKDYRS
Dual specificity protein phosphatase 6 (Homo sapiens), sequence (Q16828 whole entry, looked up): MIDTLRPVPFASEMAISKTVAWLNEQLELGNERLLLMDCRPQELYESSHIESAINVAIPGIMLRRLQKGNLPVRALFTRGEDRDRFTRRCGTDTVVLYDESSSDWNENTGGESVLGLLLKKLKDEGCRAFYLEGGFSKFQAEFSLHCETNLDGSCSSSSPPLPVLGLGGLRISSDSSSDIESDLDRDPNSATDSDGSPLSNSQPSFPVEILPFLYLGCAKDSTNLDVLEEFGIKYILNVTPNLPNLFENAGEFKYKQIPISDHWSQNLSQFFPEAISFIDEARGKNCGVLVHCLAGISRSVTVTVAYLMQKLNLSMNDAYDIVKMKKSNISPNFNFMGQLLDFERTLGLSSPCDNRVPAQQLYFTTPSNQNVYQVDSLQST

In general, inhibition refers to the drop in the measured response relative to a control, in per cent. For the compound `Cn1c(=O)c2c(nc(NCC(O)CO)n2CCc2ccccc2)n(C)c1=O` (configuration not stated), the cell count in assay [1] turned out to be 693. Besides, the inhibition in assay [1] was 2% (inactive); in [2], -108% (inactive); in assay [4], 19.8% (inactive); in [9], 24.7% (inactive). Also, the nuclei count in assay [2] came to 172%. The z-score in assay [3] (setting [14]) was 0.322; in assay [3] (setting [15]), -1.96; in assay [3] (setting [16]), -0.0564. For the same compound, the fluorescence slope in assay [5] is -0.483 (inactive); in assay [7] it was 0.00665 (inactive). Besides, the NADPH fluorescence slope in assay [6] was -1e-05 (inactive). Further, the compound was called inactive in assay [8].

Take `CC(=O)OCC(=O)[C@@]1(O)CC[C@H]2[C@@H]3CCC4=CC(=O)CC[C@]4(C)[C@H]3C(=O)C[C@@]21C`: in [10], the inhibition of aggregation was 16.5% (inactive). Further, the nuclei count is 99.5% in assay [10] and 97.4% in assay [2]. Besides, the inhibition in assay [2] is -92.4% (inactive); in assay [4], 3.59% (inactive); in assay [9] it was 9.11% (inactive) and 28.9% (inactive); in assay [12] it was 3.98% (inactive); in assay [13], 27.5% (inactive). Further, the z-score is -1.29 in assay [3] (setting [14]), -1.69 in assay [3] (setting [15]) and 0.158 in assay [3] (setting [16]). Further, the fluorescence slope in [5] is -0.477 (inactive). Besides, the NADPH fluorescence slope in assay [6] was -6.1e-05 (inactive). In addition, the slope in assay [11] is 0.00575 (inactive).

For the compound `CC1(C)Cc2c(c(-c3ccccc3)[nH]c(=O)c2C#N)CS1`, the cell count in assay [1] came out at 499. Besides, the inhibition in assay [1] is -15.7% (inactive); in assay [2] it was -47.8% (inactive); in assay [4], 14.7% (inactive); in assay [9], -6.24% (inactive). Moreover, the nuclei count in [2] stood at 131%. The z-score is 1.65 in assay [3] (setting [14]), -1.74 in assay [3] (setting [15]) and -0.608 in assay [3] (setting [16]). Moreover, the fluorescence slope in assay [5] is -0.426 (inactive); in assay [7] it was 0.0044 (inactive). In addition, the NADPH fluorescence slope in [6] is -2.8e-05 (inactive). In addition, the result in [8] was inactive.

Take `COc1ccc(-n2ccc(=O)c3c2CCCC3=O)cc1`: the cell count in [1] came out at 538. Also, the inhibition is -18% (inactive) in [1], -24.2% (inactive) in assay [2], -3.97% (inactive) in assay [4] and -7.89% (inactive) in assay [9]. This compound returned a nuclei count in assay [2] of 175%. Moreover, the z-score was 0.411 in [3] (setting [14]), 1.24 in [3] (setting [15]) and 0.919 in assay [3] (setting [16]). For the same compound, the fluorescence slope in assay [5] was -0.383 (inactive); in [7], 0.00531 (inactive). The NADPH fluorescence slope in assay [6] is -5.1e-05 (inactive). Further, in [8], the outcome was inactive.

Turning to `O=C(O)c1c[nH]c2ccc(S(=O)(=O)N3CCOCC3)cc12`, the cell count in assay [1] worked out at 597. The inhibition in assay [1] is -4.4% (inactive); in [2], -208% (inactive); in assay [4] it was 5.42% (inactive); in assay [9], 8.59% (inactive). In [2], this compound yielded a nuclei count of 144%. In addition, the figures for the z-score in assay [3] (setting [14]), in assay [3] (setting [15]) and in [3] (setting [16]) were -0.324, -1.59 and 0.18, respectively. Moreover, the values for the fluorescence slope in assay [5] and in assay [7] were -0.496 (inactive) and 0.00433 (inactive), respectively. For the same compound, the NADPH fluorescence slope in [6] is -6.6e-05 (inactive). In addition, in [8], the outcome was inactive.

As to `C=CC(O)Cc1c(C)n[nH]c1C` (configuration not stated), the cell count in assay [1] stood at 656. In addition, the inhibition in assay [1] is -7.1% (inactive); in assay [2], -59.4% (inactive); in [4], -9.66% (inactive); in assay [9] it was 11.7% (inactive). The compound also gave a nuclei count in assay [2] of 167%. The z-score in [3] (setting [14]) was -1.01; in assay [3] (setting [15]) it was -0.115; in assay [3] (setting [16]), -0.502. The fluorescence slope in assay [5] was -0.503 (inactive); in assay [7] it was 0.00568 (inactive). Besides, the NADPH fluorescence slope in [6] was -6.2e-05 (inactive). In addition, the outcome in assay [8] was inactive.

With `CCCCc1c(C)c2ccc(OCC(C)=O)cc2oc1=O`, in [1], the cell count was 647. Besides, the inhibition in assay [1] was -10% (inactive); in assay [2] it was 51.6% (inactive); in assay [4], 47.6% (inactive); in assay [9], -0.273% (inactive). The nuclei count in [2] turned out to be 90.6%. The z-score in [3] (setting [14]) was -2.59; in assay [3] (setting [15]) it was 0.867; in assay [3] (setting [16]) it was -5.29. Besides, the figures for the fluorescence slope in [5] and in [7] were -0.472 (inactive) and 0.00708 (inactive), respectively. The NADPH fluorescence slope in assay [6] is -3.8e-05 (inactive). Also, in assay [8], the compound was called inactive.
